MPTP inh: inhibitors of mitochondrial permeability transition pore. hit rate 1.4% among 360,000. isolated mouse mitochondria, Ca2+ swelling absorbance, 30 min. inhibition, % at 10 µM. AID 602449;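 active = inhibition of 50% or more, scaled per plate between neutral and stimulator controls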
NR3A LBD binder: modulators (binders) of human NR3A ligand-binding domain. NR3A LBD differential scanning fluorimetry, Tm shift; 0% = protein alone, 100% = glycine-bound protein. Tm shift relative to glycine control, % at 25 µM. hit rate 2.5% among 340,000. AID 1259313;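 active = melting temperature shift of at least 10% of the positive control shift, at one fixed dose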
CSC inhib: blocks cancer stem cells. cancer stem cell-like cells viability, luminescence. inhibition, % at 7.5 µM. hit rate 1.1% among 300,000; in the data active = inhibition above about 75%; tested in HMLE shEcad cells
Gli-Sufu antag: antagonists of Gli-Sufu signaling | inhibition, % at 5 µM | hit rate 0.74% among 340,000 | Sufu-KO-LIGHT fibroblasts, Gli luciferase reporter luminescence;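 active = inhibition above about 55%, limit read from the data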
Mdm2-MdmX inh: inhibitors of human Mdm2/MdmX interaction; O15151+Q00987; SaOS-2 split-luciferase Mdm2/MdmX complementation, luminescence; inhibition, % at 8 µM; hit rate 3% among 330,000;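 active = inhibition of at least 50% at 8 µM in the primary screen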
Target sequence (O15151 whole entry, looked up): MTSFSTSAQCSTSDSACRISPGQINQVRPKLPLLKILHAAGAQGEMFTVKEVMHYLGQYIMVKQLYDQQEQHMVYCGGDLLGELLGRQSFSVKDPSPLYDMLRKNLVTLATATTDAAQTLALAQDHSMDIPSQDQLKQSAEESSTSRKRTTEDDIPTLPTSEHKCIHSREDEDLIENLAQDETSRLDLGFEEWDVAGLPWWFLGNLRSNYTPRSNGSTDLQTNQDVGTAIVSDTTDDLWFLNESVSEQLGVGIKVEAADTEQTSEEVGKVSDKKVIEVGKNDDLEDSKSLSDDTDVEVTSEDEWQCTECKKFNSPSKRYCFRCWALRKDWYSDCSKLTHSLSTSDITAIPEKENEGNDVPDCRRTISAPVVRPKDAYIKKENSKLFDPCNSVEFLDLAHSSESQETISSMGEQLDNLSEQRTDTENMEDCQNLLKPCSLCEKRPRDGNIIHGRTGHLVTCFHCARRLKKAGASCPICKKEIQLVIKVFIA
Target sequence (Q00987 whole entry, looked up): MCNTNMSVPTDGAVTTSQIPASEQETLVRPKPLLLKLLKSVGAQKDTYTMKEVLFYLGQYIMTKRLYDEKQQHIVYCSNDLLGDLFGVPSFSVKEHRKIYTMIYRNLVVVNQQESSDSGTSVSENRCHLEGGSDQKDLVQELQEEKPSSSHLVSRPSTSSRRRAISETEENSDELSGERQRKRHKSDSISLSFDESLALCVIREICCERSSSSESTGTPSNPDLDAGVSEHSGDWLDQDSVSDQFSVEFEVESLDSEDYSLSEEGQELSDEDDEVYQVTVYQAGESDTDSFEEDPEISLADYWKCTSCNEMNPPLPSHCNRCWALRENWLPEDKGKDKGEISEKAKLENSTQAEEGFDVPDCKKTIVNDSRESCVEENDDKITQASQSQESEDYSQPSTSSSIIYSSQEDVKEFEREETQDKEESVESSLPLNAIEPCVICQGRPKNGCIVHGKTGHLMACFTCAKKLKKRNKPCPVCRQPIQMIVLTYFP
Beta cell apopt: beta cell apoptosis inhibition | protection from apoptosis, % (no concentration beside the values) | AID 435005 | INS-1E cytokine-induced death, ATP luminescence, 48 h; percent of positive-control rescue, neutral wells zero | hit rate 0.8% among 300,000;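 active = Every replicate reaches about 75%, or at least half do and their mean reaches it too, limit read from the data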;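 also: higher means more ATP so stronger rescue from cytokine killing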
Gli antag conf: Gli-SUFU antagonism confirmation, single concentration; shares compounds with Gli-Sufu antag; Sufu-KO-LIGHT cells, Gli luciferase reporter, luminescence; inhibition, % at 5 µM; hit rate 40% among 2,500;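 active = mean inhibition at 5 µM reaching about 45%, limit read from the data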
SufuKO cytotox: counter-screen for Gli-SUFU antagonists: cytotoxicity; shares compounds with Gli-Sufu antag; Sufu-KO-LIGHT cells cytotoxicity, ATP luminescence; hit rate 32% among 2,500; AID 651994; cytotoxicity, % at 5 µM;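 active = mean cytotoxicity at 5 µM above about 25%, limit read from the data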;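 also: cells exposed to compound overnight for roughly 16 to 18 hours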
Wnt3a cs: inhibits Wnt3a reporter, counter-screen for Gli-SUFU antagonists. shares compounds with Gli-Sufu antag. inhibition, % at 6.25 µM. Wnt-LIGHT cells, Wnt3a-driven luciferase reporter, luminescence. hit rate 20% among 2,500;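 active = mean inhibition above about 25%, limit read from the data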
Each line names hits and unclear results; the compound was inactive in the other large screens (follow-up assays come after a bar, where shown). An excerpt weighted towards active compounds, which were near 6.6% of everything screened.

COc1ccc(CN(C)C(=O)/C=C/[C@H]2O[C@@H](n3cnc4c(N)ncnc43)[C@H](O)[C@@H]2O)cc1OC	none (no result: NR3A LBD binder, CSC inhib, Gli-Sufu antag, Mdm2-MdmX inh, Beta cell apopt)
CN(C)C1=NC[C@H](Cc2ccccc2)N1CCCCc1ccccc1	none | Gli antag conf inactive | SufuKO cytotox 28.9 | Wnt3a cs inactive
Cc1cccc[n+]1CC(=O)/C=C1\N(C)c2ccccc2C1(C)C	Gli-Sufu antag 62.6 | Gli antag conf 61.4 | SufuKO cytotox inactive | Wnt3a cs 30.9
CC(Nn1cnnc1)c1cc(Cl)ccc1O (stereo not drawn)	Gli-Sufu antag 97.6 | Gli antag conf inactive | SufuKO cytotox inactive | Wnt3a cs inactive
Cc1cc(NC(=O)CSc2nnc(CNC(=O)c3ccccc3)o2)no1	none
COC(=O)c1ccc(OC(=O)CS(=O)c2ccccc2[N+](=O)[O-])cc1 (stereo not drawn)	none
N=c1n(CCN2CCCC2)c2ccccc2n1CC(O)c1ccco1 (stereo not drawn)	none
O=C(Oc1cccc2cccnc12)c1ccc(N2C(=O)C3C4CCC(C4)C3C2=O)cc1 (stereo not drawn)	none
C=C(C)C(=O)Oc1ccc(N=Nc2ccc(C)cc2)ccc1=O	none (no result: CSC inhib, Mdm2-MdmX inh, Beta cell apopt)
O=C(NNC(=O)C1C2C=CC(C2)C1C(=O)O)c1cc(Cl)ccc1O (stereo not drawn)	none
CC(NCC(=O)NCC(=O)Nc1ccc(F)cc1)c1cccc(C(F)(F)F)c1 (stereo not drawn)	none
CCOC(=O)c1ccccc1NC(=S)N1CCN(C(=O)c2ccco2)CC1	none
CC(=O)C1=NN(c2ccccc2)C(c2ccc3c(c2)OCO3)N1c1ccccc1 (stereo not drawn)	none
O=C1C2C(c3ccccc3)CC=CC2[C@H](c2ccoc2)N1Cc1ccccc1 (stereo partly drawn)	none
C#CCOCCOCCOCCNc1nc(N2CCN(C(=O)CCCCCCCCCCNC(=O)[C@H](CCCCN)n3cc(CCO)nn3)CC2)nc(N2CCN(C(=O)CCCCCCCCCCNC(=O)[C@H](CCCCN)n3cc(CCCC(=O)O)nn3)CC2)n1	none
O=C(O)C1=C[C@H](c2csc3ccccc23)C[C@H](OCc2ccc(CO)cc2)O1	none
CCOc1ccc(Cl)cc1CNc1nnnn1C	none | Gli antag conf inactive | SufuKO cytotox inactive | Wnt3a cs inactive
CCc1ccc(/C=C(\C)C(=O)c2c(C)cc(C)[nH]c2=O)cc1	none
Cc1ccc(S(=O)(=O)N2C[C@@H]3[C@H]4CC[C@H](C4)[C@@H]3[C@@H](C)[C@@H]2c2cn(Cc3ccccc3)c3ccc(F)cc23)cc1	none (no result: CSC inhib, Beta cell apopt)
O=[N+]([O-])c1ccc(S(=O)(=O)Nc2ccc(S(=O)(=O)N3CCCC3)cc2)cc1	none (no result: CSC inhib)
C=CCN1C(=O)/C(=C\c2ccc(Cl)cc2)N=C1SCC(=O)NCCC	Gli-Sufu antag 56 | Gli antag conf inactive | SufuKO cytotox inactive | Wnt3a cs inactive
Cc1noc(/C=C/c2ccccn2)c1[N+](=O)[O-]	Gli-Sufu antag 98.7 | Gli antag conf inactive | SufuKO cytotox 28.5 | Wnt3a cs inactive
Nc1cc(C(=O)OCC(=O)NCCC2=CCCCC2)ccc1Cl	none
Cc1nn(CC(=O)OCC(=O)Nc2cccc(S(N)(=O)=O)c2)c(C)c1[N+](=O)[O-]	none
CCOc1ccc2cc(C(=O)NCc3ccccc3)c(=N)oc2c1	none | Gli antag conf inactive | SufuKO cytotox inactive | Wnt3a cs inactive
Cc1nnc(SCC(=O)Nc2ccccc2NC(=O)CSc2nnc(C)s2)s1	none
COc1ccc(/C=N/Nc2nc(N3CCCCC3)nc(N3CCCCC3)n2)cc1[N+](=O)[O-]	none (no result: Gli-Sufu antag, Beta cell apopt)
CCN(CC)S(=O)(=O)c1ccc(N=Nc2cc(C)cc(Br)c2O)cc1	none
Cc1ccc(OCC(=O)O)c(O)c1	none (no result: CSC inhib, Mdm2-MdmX inh, Beta cell apopt)
CCOc1cccc(Nc2ccc([N+](=O)[O-])cn2)c1	none
C=CCOC(=O)C1=C(C)NC(C)=C(C(=O)OCC=C)C1c1ccc(C)o1	none
CCOC(=O)c1cc2ccc3ccccc3c2oc1=O	none
O=C(O)CC/C(=N\NC(=O)c1ccccc1)c1cccs1	none
N#Cc1ccc(Sc2nc3ccccc3[nH]2)cc1C#N	Gli-Sufu antag 92 | Gli antag conf inactive | SufuKO cytotox inactive | Wnt3a cs inactive
COc1cc(NC(=O)CSc2nc(C)cc(C)n2)cc(OC)c1OC	none | Gli antag conf inactive | SufuKO cytotox inactive | Wnt3a cs inactive
COc1ccc(Cl)cc1NC(=O)CCc1nnc2ccc(N3CCN(C)CC3)nn12	Gli-Sufu antag 60 | Gli antag conf inactive | SufuKO cytotox inactive | Wnt3a cs inactive
C/C(=N\Nc1ccc2nncn2n1)c1ccc(Br)s1	Gli-Sufu antag 62 | Gli antag conf inactive | SufuKO cytotox inactive | Wnt3a cs inactive
CNC(=O)/C(C#N)=C/c1ccc(OCCOc2ccccc2)cc1	none
COC(=O)c1ccc(=O)n(-c2ccc(OC)cc2)c1	Gli-Sufu antag 76 (no result: CSC inhib) | Gli antag conf inactive | SufuKO cytotox inactive | Wnt3a cs inactive
CCOC(=O)C1=C(C)Nc2nnnn2C1c1ccccc1Cl (stereo not drawn)	none
Cc1ccc(NC(=O)N/C=C/c2ccccc2)cc1	none
NC(=O)c1ccccc1OCC(=O)N1CCC(Cc2ccccc2)CC1	none (no result: CSC inhib) | Gli antag conf 46 | SufuKO cytotox inactive | Wnt3a cs 27
Cc1cc(C)c(C(N)=O)c(SCC(=O)c2cc(C)n(-c3cc(C)on3)c2C)n1	none | Gli antag conf 59.5 | SufuKO cytotox 33.5 | Wnt3a cs inactive
O=C(Nc1cccnc1)c1ccc(F)cc1	none
Cc1cc(C)c(-c2cc(NC(=O)COC(=O)c3ccc(C#N)cc3)n(-c3ccccc3)n2)cc1C	none
CC(CCc1ccccc1)NC(=O)COc1cc(F)ccc1[N+](=O)[O-] (stereo not drawn)	none
CCOc1ccccc1-c1nc(CN2CCCC2c2nccs2)c(C)o1 (stereo not drawn)	none | Gli antag conf inactive | SufuKO cytotox inactive | Wnt3a cs inactive
O=C(Nc1cccc2ccccc12)NC1CCCCC1	none
O=C(COc1cccc2cccnc12)N/N=C/c1ccc(O)cc1	none
